Test results: PubChem BioAssay AID720697 (Broad Institute, 2013)
Measured potencies and affinities stand elsewhere. Records with an inconclusive call do not appear. A number with no mark means an inactive call.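 How the source made its calls: active means signal loss with fitted half-maximal concentration at or below twice the top valid tested dose in every test run; inconclusive means runs disagree, flat 30 to 70% signal loss, or poor fit; inactive means all runs flat, opposite direction, or potency beyond limit.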

Test: general mammalian cell viability loss – inhibitor set, cherry-pick, set 2, cytotoxicity control for miR-122 modulator project, dose response (AID 720697);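 further: 0% = median of neutral control wells and -100% = MG132 positive control wells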
Settings: HEK293T viability, CellTiter-Glo luminescence, 48 h; series mostly up to 26 µM; activity change, negative = cytotoxicity: at the top concentration

| Structure (SMILES) | activity change, negative = cytotoxicity |
| --- | --- |
| C/C=C/c1ccc([C@H]2[C@@H](CO)N(Cc3ccccn3)[C@H]2CNC(C)=O)cc1 | 156% [at 23.5 µM] |
| CN(C)CCCNC(=O)C[C@H]1CC[C@H]2[C@@H](COc3ccc(NC(=O)c4ccccc4F)cc3C(=O)N2C)O1 | 42.9% |
| COc1cccc(CNC(=O)C[C@@H]2CC[C@H]3[C@H](COc4ccc(NS(=O)(=O)c5ccccc5F)cc4C(=O)N3C)O2)c1 | 87.4% |
| COCC(=O)N1C[C@H]2[C@@H](c3ccccc31)[C@H](CO)N2C(=O)Nc1ccccc1Cl | 72.2% |
| O=C(CSc1nc2ccccc2s1)N1CCOCC1 | 56.6% |
| O=C(Nc1nc(-c2cc3ccccc3o2)cs1)c1ccc(S(=O)(=O)N2CCCC2)cc1 | 34.6% [at 12 µM] |
